Source: ChEMBL document CHEMBL4513216, “Probing the Open Global Health Chemical Diversity Library for Multistage-Active Starting Points for Next-Generation Antimalarials” (ACS Infect Dis, 2020)
Hit rate of the full screen: of about 69,000 compounds, about 8,600 (12%) showed an effect of 50% or more. The list comes from a sample in which strong results are over-represented; it also holds similar structures and randomly drawn compounds.

Test system: Plasmodium berghei
Assay: Screen against P. berghei liver stage (PbLuc), transformed with Luciferase, at 10uM
Type: functional, HepG2
Settings: tested at 10 uM

| SMILES | INHIBITION [%] |
| --- | --- |
| COc1ccc(CNCC2CN(C3CC3)CCO2)cc1C (stereo not drawn) | 10.2 |
| CCC(CNC(=O)Cc1cc(C)on1)Oc1cccc(F)c1 (stereo not drawn) | 54.5 |
| CC(C)CNC(=O)C1CC(=O)N(c2n[nH]c3ccccc23)C1 (stereo not drawn) | -11.7 |
| Cn1nnc2c(sc3nc(N4CCOCC4)c4c(c32)CCC4)c1=O | 13.8 |
| CCNC(=O)C1CCN(Cn2nc(-c3ccc(F)cc3)oc2=O)CC1 | 30.6 |
| CCN(CC)CC1CN(CCc2ccccc2)Cc2nccn2C1 (stereo not drawn) | 0.139 |
| C=Cn1cc(CN2CCN(CC3(c4ccccc4)CC3)CC2)c(C)n1 | 26.57 |
| Cc1cccc(CNC(=O)CNc2cc(CO)ccc2Cl)c1 | 14.2 |
| COC(=O)c1sccc1NC(=O)C1CCCN1C(=O)c1ccco1 (stereo not drawn) | -62.2 |
| Cc1ccc(CN2CCC3(C2)C(=O)N(CC(N)=O)c2ccccc23)s1 (stereo not drawn) | 32.5 |
| CCS(=O)(=O)CC(=O)NC(C)c1ccccc1Oc1ccccc1 (stereo not drawn) | -3.94 |
| CCN(Cc1ccncc1)c1cc(C2CCCNC2)nc(C)n1 (stereo not drawn) | 53.7 |
| O=C(CCn1cncn1)NCCOc1cccc(Cl)c1 | 10.7 |
| CN1CCC(C)(CN(C)C(=O)c2ccc(CCC(C)(C)O)cc2)C1 (stereo not drawn) | 1.71 |
| CC(C)CNC(=O)CNc1c(NCc2ccccn2)c(=O)c1=O | -8.8 |
| N#Cc1cccc(C(=O)N2CCn3c(Cn4cncn4)cnc3C2)c1 | -17.2 |
| Cc1ccsc1CN(C)c1cc(N2CCCC2CO)ncn1 (stereo not drawn) | 18.6 |
| O=C(C1COc2ccccc2O1)N1Cc2cnn(CCO)c2C1 (stereo not drawn) | 13.7 |
| Cc1ccc(C)c(-n2ncc(NC(=O)NC3(C)CCOC3)c2C)c1 (stereo not drawn) | 33.2 |
| CC(C)=CCN1CCC(c2nnc(CN3CCN(C)CC3)n2C)CC1 | 25.4 |
| O=C(Cc1csc(-c2ccco2)n1)N1CCN(c2ccccc2O)CC1 | -44.3 |
| COc1ccc2c(c1)CN(CC1CC1)C(=O)CCN2CC(C)(C)O | 23.7 |
| CS(=O)(=O)c1cn[nH]c1C1CCCN1C(=O)c1cccnc1 (stereo not drawn) | 24.4 |
| CN1CC(c2ccccc2)CC2(CCN(C(=O)c3cccnn3)CC2)C1 (stereo not drawn) | 81.2 |
| CSCc1cccc(S(=O)(=O)N2CCC(C)CC2)c1 | 32.4 |
| O=S1(=O)CCN2C(=N1)Oc1ccc(Cl)cc12 | 30.5 |

| SMILES | INHIBITION [%] |
| --- | --- |
| N#Cc1cccc(NC(=O)C2CCCN2c2nccs2)c1 (stereo not drawn) | 17.865 |
| O=C(NCCCNC(=O)c1ccc(F)cc1F)c1cccc(O)c1 | -2.61 |
| NC(=O)CN1CCN(CC2CC2)c2ccccc21 | 58.7 |
| CC(C)(O)CN1CCN(C(=O)c2sccc2C#N)CC1 | 54.4 |
| CCOCC(=O)N1Cc2nccn2CC(CN2CCCC2)C1 (stereo not drawn) | 34.6 |
| O=C(O)c1cc(C=Cc2ccccc2)ncn1 | -20.2 |
| O=C(NC1(c2cccc(F)c2)CCOCC1)c1ccccn1 | 26.8 |
| O=C(O)CSc1nc(-c2ccc3c(c2)CCC3)n[nH]1 | 11.4 |
| CCN(C)C1COC2(CCN(C(=O)c3ccc4[nH]ccc4c3)CC2)C1 (stereo not drawn) | -12.2 |
| CC(=O)N1CCOC(c2cncc(CCC(=O)N(C)C)n2)C1 (stereo not drawn) | -6.73 |
| Cc1ccc(-c2nc(C(=O)N3CCCC(C(N)=O)C3)cs2)c(C)c1 (stereo not drawn) | -79.45 |
| COc1cccc(OC2CN(C(=O)CCn3cnc4ccccc43)C2)c1 | 70 |
| O=C(c1cnccn1)N1CC[C@@H]2CO[C@@H](CN3CCCC3)[C@@H]2C1 | 37.8 |
| CCCNc1c(NC(=O)NCCOC)c(=O)oc2ccccc12 | -24.7 |
| CN(C)CCCNC(=O)c1nnsc1-c1ccccc1 | 15.9 |
| CSCC[C@H](N)c1nnc(SCc2cc(C)ccc2C)o1 | 12.5 |
| Cc1cc(C)c(C(=O)N(C)CCN(C)C(=O)OC(C)(C)C)[nH]1 | 11.4 |
| O=C(Cn1ccnc1)N1C[C@@H]2CC[C@H](Oc3ccccc3Cl)[C@@H]2C1 | 53.5 |
| CS(=O)(=O)N1CC[C@@H]2[C@@H](CCC(=O)N2CCC2=CCCCC2)C1 | 19.4 |
| CC(C)c1cc(N2CC[C@H](F)C2)n2nccc2n1 | 65.7 |
| CC(C(=O)Nc1ncccn1)N1CCC(n2ccnc2)CC1 (stereo not drawn) | 54.4 |
| CCc1ccc(CN2CCN(CCOC)[C@@H]3CS(=O)(=O)C[C@@H]32)cc1 | 39.4 |
| COc1cc(N2CC[C@@H]3O[C@@H](c4ccncn4)C[C@H]3C2)ncn1 | 73.2 |
| Cc1cnc(CN(C)C2CCN(Cc3sc(C)nc3C)C2)o1 (stereo not drawn) | 21.6 |
| Cn1nc(-c2ccc(F)cc2)cc1C(=O)NCCn1ccnc1 | -0.232 |
| Cn1cc(NC(=O)CCc2ccsc2)ccc1=O | 59.3 |

| SMILES | INHIBITION [%] |
| --- | --- |
| CCC[C@@H]1CN(c2ncnc3sccc23)C[C@H]1C(=O)O | -7.98 |
| COc1ncc(C2(O)CCN(Cc3cc(F)cc(F)c3)CC2)c(OC)n1 | 39.7 |
| O=C(C1CCN(c2snc3ccccc23)CC1)N1CCCCCC1 | 36.2 |
| CN1C(=O)COc2ccc(C(=O)Cn3cnc4ccccc4c3=O)cc21 | -35.1 |
| Cc1nn(C)c(Cl)c1C1CCCN1CC(=O)N1CCOCC1 (stereo not drawn) | 33.6 |
| Cc1noc(C)c1CN1CCCCC1CCc1ccc(O)cc1 (stereo not drawn) | 12.6 |
| CCOc1ccccc1-n1c(-c2cn(CC)nc2C)n[nH]c1=O | 18 |
| c1ccc(-c2nc(CNCC3CCCN3c3cccnn3)co2)cc1 (stereo not drawn) | -17.7 |
| Cn1ccc(C2CCCCCN2C(=O)c2cccnc2)n1 (stereo not drawn) | -1.16 |
| CN(Cc1ccco1)Cc1ccccc1CNC(=O)c1ccncc1 | -4.86 |
| CC(C)c1n[nH]c(C2CN(C(=O)c3cc(C4CC4)[nH]n3)CCO2)n1 (stereo not drawn) | -20.2 |
| CCc1cc(N2CCC(Nc3ccc(Cl)cn3)CC2)ncn1 | 84.6 |
| O=C1CC(N(C(=O)CCc2cc(F)ccc2F)C2CC2)C(=O)N1 (stereo not drawn) | 22.2 |
| O=c1[nH]cc(Nc2ccc(Cl)cc2)c(=O)[nH]1 | 15.4 |
| CC(=O)N1CCC(c2nc3ccc(NC4CCC4)cn3n2)CC1 | 9.51 |
| CCc1noc(C(C)N(C)Cc2cc(Br)ccc2OC)n1 (stereo not drawn) | 51.5 |
| Cc1ccsc1C(=O)NC(C)c1ccc2c(c1)CCC(=O)N2 (stereo not drawn) | 11.7 |
| O=C(NCCO)c1coc(CN2CCN(c3ccccc3F)CC2)n1 | 26.9 |
| COc1cc(C2SCC(=O)Nc3[nH]ncc32)cc2c1OCO2 (stereo not drawn) | 30.2 |
| Fc1ccc(CN2CCC3(CC2)CN(c2ccccn2)CCO3)cc1 | 79.1 |
| COCCC1(C(=O)O)CCCN(Cc2ccccc2OCCO)C1 (stereo not drawn) | 3.48 |
| CN(C)C(=O)N1C[C@@H]2COC[C@]2(c2nnc(C3CC3)o2)C1 | 54.7 |
| Cc1ncc(C(=O)N2CCCC2c2c(C)nn(C)c2C)s1 (stereo not drawn) | 23.2 |
| O=C1COC2(CCN(Cc3nccs3)CC2)CN1c1ccccc1 | 35.6 |
| Cc1ccc(CN2CCCC23CCN(S(=O)(=O)c2ccccc2)C3)o1 (stereo not drawn) | 34.7 |
| Cc1cc(NCc2csc(C)n2)no1 | 29.4 |
